Gal4-VP16 FLuc: VP16 counterscreen qHTS for inhibitors of ROR gamma transcriptional activity; Drosophila S2 Gal4-VP16 UAS-luciferase, luminescence, 20 h; Potency, µM (titrated, usually from 53.6 µM), without a hit: at the top dose activity, negative = inhibition, most hits filed as inhibitors; 3.5% of 310,000 active;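 note: Gal4-VP16 expression switched on by copper sulfate through the metallothionein promoter; potency is the fitted concentration of half-maximal effect; % is set by controls: 0 for no effect and ±100 for the full control effect; nearly all actives have a fitted effect of over 50% in size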
MCF10A rereplic: A quantitative high throughput screen for small molecules that induce DNA re-replication in MCF 10a normal breast cells. AID 624296, 2012. MCF 10A DNA re-replication, Hoechst nuclear intensity, 48 h. 2.9% of 350,000 active. Potency, µM (titrated, usually from 46.1 µM), for inactives: at the highest dose activity, positive = re-replication, most hits filed as activators; note: potency is the fitted concentration of half-maximal effect; % of control where 0% means no effect; nearly all actives have a fitted effect of over 50% in size
IL-1B inflam inh: qHTS for Inhibitors of Inflammasome Signaling: IL-1-beta AlphaLISA Primary Screen; AID 743279, 2014; THP-1 LPS/ATP IL-1B secretion, AlphaLISA, 16 h; hits give low values; 4.7% of 360,000 active; activity change, % at 57.5 µM; in the data active = activity change below about -50%; inconclusive = mostly about -30% to -49%; note: % is set by controls: 0 for no effect and ±100 for the full control effect
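Secreted IL-1B measured by AlphaLISA bead assay after 16 h compound exposure of THP-1 cells; compounds (final up to 57.5 uM) added 1 h before LPS (250 ng/mL) and ATP (1.25 mM) stimulation; lower signal means less secretion.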
RORg inh: qHTS for inhibitors of ROR gamma transcriptional activity; Nuclear receptor ROR-gamma (Mus musculus), P51450; Drosophila S2 Gal4-RORgamma UAS-luciferase reporter, 20 h; Potency, µM (series often up to 53.6 µM), without a hit: at the highest dose activity change, negative = inhibition, usual class: inhibitors; 5.4% of 310,000 active; note: potency is the fitted concentration of half-maximal effect; % is set by controls: 0 for no effect and ±100 for the full control effect; nearly all actives have a fitted effect of over 60% in size
Target sequence (P51450 whole entry, looked up, the tested form may be a part): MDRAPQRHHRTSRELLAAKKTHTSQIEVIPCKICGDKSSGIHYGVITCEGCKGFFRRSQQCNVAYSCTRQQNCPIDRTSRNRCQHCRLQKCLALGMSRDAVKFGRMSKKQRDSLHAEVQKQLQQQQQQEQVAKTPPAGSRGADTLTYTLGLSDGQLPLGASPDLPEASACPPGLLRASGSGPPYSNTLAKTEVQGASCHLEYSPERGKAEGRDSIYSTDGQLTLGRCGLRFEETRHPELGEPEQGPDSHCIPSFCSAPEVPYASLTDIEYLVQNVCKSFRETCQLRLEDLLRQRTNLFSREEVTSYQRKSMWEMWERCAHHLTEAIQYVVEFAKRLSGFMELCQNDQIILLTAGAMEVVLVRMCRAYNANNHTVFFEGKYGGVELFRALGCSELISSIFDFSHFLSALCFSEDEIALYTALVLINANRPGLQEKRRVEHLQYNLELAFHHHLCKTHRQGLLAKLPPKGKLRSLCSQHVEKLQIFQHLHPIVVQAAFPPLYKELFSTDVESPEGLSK
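Schneider cells (Drosophila), stable Gal4 DBD–ROR gamma + UAS-luc; 1 hr cmpd preincubation; Cu2+ induction 700 uM final; 20 hr ambient; luminescence.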
SW480 rerep: A quantitative high throughput screen for small molecules that induce DNA re-replication in SW480 colon adenocarcinoma cells. Potency, µM (series often up to 46.1 µM), for inactives: at the top dose re-replication activation, usual class: activators. SW480 DNA re-replication, Hoechst DNA content imaging, 48 h. 1.8% of 340,000 active; note: potency is the fitted concentration of half-maximal effect; % of control where 0% means no effect; nearly all actives have a fitted effect of over 55% in size
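SW480 cells exposed to compounds for 48 hr at 37 C, 5% CO2, then Hoechst-stained 40 min. Nuclear DNA content imaged by fluorescence scanning (405 nm excitation, 500-530 nm emission); re-replication scored as increased high-intensity nuclei.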
* marks the source's active call; other numbers are inactive results; ? = inconclusive; / = not tested or not shown; [ ] = another dose, or the depositor's remark. Most compounds without a hit are left out; they make up all but 11% or so of the library. Unless noted, calls come from the whole dose curve; as a rule, active = well fitted curve in the direction sought with a large enough effect; inconclusive = small, poorly fitted or top-dose-only effect, or another doubt; inactive = no such curve, though single readings can be large; an effect the other way counts as inactive or inconclusive.

SMILES	Gal4-VP16 FLuc	MCF10A rereplic	IL-1B inflam inh	RORg inh	SW480 rerep
CCN(C1CCCCC1)S(=O)(=O)c1cc2c3c(c1)CCN3C(=O)CC2	/	?	27	/	?
CC(=O)[C@@H]1[C@@H](C(=O)c2ccc(F)cc2)[C@]2(C(=O)Nc3ccccc32)[C@H]2C=Cc3cc(F)ccc3N12	-8%	21µM*	-74*	19%	?
O=C(CN1C(=O)S/C(=C\c2ccc(Cl)cc2)C1=O)NC1C=CS(=O)(=O)C1 (centres undefined)	-10%	?	-69*	-23%	23µM*
CN1CCN(c2ccc(C(CC(N)=O)NC(=O)Cc3cccc4ccccc34)cc2[N+](=O)[O-])CC1 (centres undefined)	-5%	-3%	0	-5%	-6%
Cc1cccn2c(=O)c3cc(C(=O)NC4CCCC4)n(C)c3nc12	-14%	13µM*	-2	22%	4.6µM*
Cc1ccc(O)c(C(=O)/C=C/c2ccc3c(c2)OCCO3)c1	7%	?	-52*	?	1%
CCOC(=O)c1c(CSc2ccsc2)n(C)c2cc(Br)c(O)c(CN(C)C)c12	-10%	?	-53*	-13%	13%
Cc1ccc(Cn2c(=N)n(CC(O)COc3ccccc3)c3ccccc32)cc1 (centres undefined)	7.1µM*	12%	0	5µM*	?
O=C(NC12CC3CC(CC(C3)C1)C2)c1ccc(-c2ccc(Cl)cc2)o1	-13%	12%	-27	19%	?
COc1cc2ccc(=O)oc2c(O)c1OCC=C(C)C	15%	-10%	22	-5%	2.1µM*
CCn1cc(Cl)c(C(=O)N2N=C3/C(=C/c4cccs4)CCCC3C2c2cccs2)n1 (centres undefined)	-16%	23%	?	?	18µM*
COc1cc(-c2ccc3oc(-c4ccsc4)c(C#CC4(O)CCCCC4)c3c2)cc(OC)c1OC	/	18µM*	/	/	?
COc1ccc(C(=O)NC(=S)Nc2cccnc2)cc1OC	17%	-10%	-16	-36%	-13%
CC(=O)N1CCN(c2nc(-c3cccs3)nc3ccccc23)CC1	-4%	2%	-86*	-18%	?
CC(Oc1ccc2oc3ccccc3c2c1)C(=O)NC12CC3CC(CC(C3)C1)C2 (centres undefined)	?	16µM*	-10	?	?
CCCNC(=O)C1(C)CCCN(CCOc2ccccc2)C1 (centres undefined)	/	/	-15	/	/
COc1ccc(CN(C(=O)CN2C(=O)c3ccccc3S2(=O)=O)C(C(=O)NCC2CCCO2)c2ccco2)cc1 (centres undefined)	-1%	10%	-8	-1%	-8%
Cc1cc2nc3c(=O)[nH]c(=S)[nH]c3nc2cc1NC(=O)C(F)(F)F	-14%	10%	-15	-6%	?
CC(C)(C)C1CCC(=NNC(=O)CN(c2ccccc2)S(C)(=O)=O)CC1 (centres undefined)	2%	5%	-15	-10%	2%
COC(=O)c1sc2ccccc2c1NC(=O)c1ccc(S(=O)(=O)N2CC(C)CC(C)C2)cc1 (centres undefined)	-1%	3%	13	-1%	-13%
NNc1nc(-c2ccccc2)cc(-c2ccccc2O)n1	13µM*	?	-9	7.1µM*	?
Cc1oc2c(c1C(=O)O)C(=O)c1ccccc1C2=O	?	15%	62	?	-5%
COc1ccc(N(C)S(=O)(=O)c2cccc3cccnc23)c(OC)c1	-2%	8.2µM*	22	-1%	21µM*
COC(=O)C(NS(N)(=O)=O)C(C)C (centres undefined)	5%	/	/	-15%	/
Cc1ccc(S(=O)(=O)Nc2cc3c4c(c2)CCC(=O)N4CCC3)cc1	/	9.2µM*	60	/	-75%
SMILES	Gal4-VP16 FLuc	MCF10A rereplic	IL-1B inflam inh	RORg inh	SW480 rerep
CC(C)C[C@@H](COCc1cccc(Cl)c1)N1CCN(C(=O)c2cccc(C(F)(F)F)c2)CCC1=O	0%[40.7 µM]	/	?	37%[40.7 µM]	/
S=C(S)O[C@@H]1C[C@@H]2C[C@H]1[C@@H]1CCC[C@H]21	1µM*	/	/	0.56µM*	/
CN(C)Cc1ccccc1-c1cncnc1Nc1ccc(F)cc1	0%	/	/	2%	/
C=CCNC(=S)Nc1sc2c(c1C(N)=O)CCCC2	?	?	-27	11µM*	-4%
O=C(C1CCN(S(=O)(=O)c2cccc3nsnc23)CC1)N1CCCc2ccccc21	-25%	?	-52*	-11%	8%
O=C(Nc1nc(-c2ccc(F)cc2)cs1)C1CCN(C(=O)c2ccc(F)cc2)CC1	/	?	-84*	/	6%
CCc1ccc(NC(=O)CS(=O)CC(=O)Nc2ccc(N3CCOCC3)cc2)cc1 (centres undefined)	-12%	?	11	-20%	27%
O=C(/C=C/c1ccccc1)N1CCCC1CO (centres undefined)	-4%[10 µM]	/	/	3%[10 µM]	/
CC(Oc1ccc(F)cc1)C(=O)Nc1cc(S(=O)(=O)N2CCOCC2)ccc1N1CCCCC1 (centres undefined)	/	?	-19	/	-313%
COc1ccc(Cn2cc(CN3CCOCC3)nn2)cc1	/	/	-27	/	/
S=C(NCc1ccccc1)NCc1ccc(CNC(=S)NCc2ccccc2)cc1	3%	-2%	19	2%	-2%
CCCCCCN	-14%	/	/	-10%	/
CN(Cc1ccccc1)C(=O)[C@@H]1CCCN1C(=O)[C@@H]1CCCN1C(=O)c1ccc(Cl)cc1	/	/	34	/	/
CN1C(=O)N(C)c2ccc(Br)c3cccc1c23	-14%	11%	21	4%	-10%
COc1ccc(S(=O)(=O)NC(=O)C2(C)CCN2C(=O)Cc2cccc3ccccc23)cc1 (centres undefined)	/	/	24	/	/
CCNc1ccc(Br)cc(C(=O)/C=C/c2ccc(Cl)cc2)c1=O	?	13µM*	-100*	-35%	?
CC(=O)NNc1nc2ccccc2s1	11%	0%	16	-20%	-2%
CNc1oc(-c2ccc(C)cc2)nc1P(=O)(c1ccccc1)c1ccccc1	0%	18µM*	-5	10%	6%
O=C(NCCc1ccco1)C(=O)NCC1CCCN1S(=O)(=O)c1ccccc1 (centres undefined)	/	?	-5	/	16µM*
Cc1ccc(Cc2cnc(NC(=O)C3=NCCN3)s2)cc1	3%	/	/	14%	/
O=C(CN1CCc2ccccc2C1)Nc1ccc(OC(F)(F)F)cc1	-4%	4%	-65*	22%	14%
Cc1ccc(NC(=O)c2cnccn2)cc1C	-7%	1%	-1	7%	12%
COc1ccc(CN2C(=O)/C(=C/c3ccncc3)SC2=S)cc1	?	23µM*	-82*	?	?
CSc1nc2ccc(Nc3nc(N4CCOCC4)nc(N4CCOCC4)n3)cc2s1	/	?	/	?	16µM*
COC(=O)NC(c1cccc(F)c1)[C@@]1(C(=O)OC)CCCC1=O (some centres undefined)	-3%[10 µM]	/	/	-17%[10 µM]	/
